AMA1-RON2 inh = AMA1-RON2 (P. falciparum) interaction inhibition | Potency, µM (doses to about 58.2 µM), for inactives: at the top dose activity change, negative = inhibition, hits mostly inhibitors | AlphaScreen AMA1-biotinylated RON2 peptide binding | hit rate 0.2% among 360,000;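 also: potency is read from the fitted curve at half-maximal effect; 0% = vehicle wells and -100% = peptide control; nearly all actives have a fitted effect of over 45% in size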
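AMA1 (3D7) with his tag at 25 nM final met compounds first, then biotinylated RON2 peptide at 25 nM; detection used donor plus acceptor beads, 10 µg/mL apiece, read by AlphaScreen after 30 min at room temperature.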
SARS PLP yeast = blocks SARS-CoV papain-like protease in a yeast assay | S. cerevisiae expressing SARS-CoV PLpro, growth rescue | Potency, µM (top dose mostly 32.9 µM), inactives show at the top dose activity, positive = growth rescue, actives largely listed as activators | hit rate 0.19% among 330,000 | AID 485353; calls by dose curve; also: potency is read from the fitted curve at half-maximal effect; 0% is about no effect; nearly all actives have a fitted effect of over 55% in size
Pf growth 96h = P. falciparum growth inhibition at 96 hour, primary screen for plastid delayed-death inhibitors. P. falciparum luciferase reporter growth, 96 h. Potency, µM (highest dose often 28.7 µM), for the others: at the top dose activity change, negative = inhibition, most hits filed as inhibitors. hit rate 6.9% among 320,000. AID 504834; also: potency is read from the fitted curve at half-maximal effect; % is scaled to controls: 0 for no effect and ±100 for the full control effect
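96 h incubation, 37 C, 5% CO2, of luciferase-reporter P. falciparum-infected RBCs (2% hematocrit, 0.05% parasitemia final) with test compounds; endpoint luminescence.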
Pf growth 48h = P. falciparum growth inhibition at 48 hours (one generation). AID 504832. P. falciparum luciferase growth in erythrocytes, 48 h. Potency, µM (titrated, usually from 28.7 µM), without a hit: at the highest dose activity change, negative = inhibition, most hits filed as inhibitors. hit rate 5.9% among 310,000; also: potency is read from the fitted curve at half-maximal effect; % is scaled to controls: 0 for no effect and ±100 for the full control effect
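Compounds are pin-transferred into medium, infected erythrocytes (2% hematocrit, 0.1% parasitemia final) are added, and plates sit one parasite generation at 37 C in 5% CO2. Detection reagent is then added and luminescence measured.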
CHX counter = counter-screen hit for Shiga toxin inhibitors, cycloheximide; cell reporter, cycloheximide protein synthesis inhibition counterscreen; max response, %; hit rate 12% among 300,000; in the data active = max response mostly above about 13%, no sharp cut-off; inactive = mostly below about 14%; also: read at 38.3 µM for the half of the compounds with a filed dose; 0% is about no effect
Shiga toxin inh = Shiga toxin inhibition. Vero cells, Shiga toxin protein synthesis inhibition reporter. inhibition, % at 38.7 µM. hit rate 9.2% among 290,000; in the data active = inhibition mostly above about 28%, no sharp cut-off; inactive = mostly below about 43%; also: 0% is about no effect
* marks the source's active call; other numbers are inactive results; [ ] = remark or other dose. The list is not random: actives were taken first. Their share in the collection is about 19%. Unless noted, calls follow the shape of the dose curve; as a rule, active = well fitted curve in the direction sought with a large enough effect; inconclusive = small, poorly fitted or top-dose-only effect, or another doubt; inactive = no such curve, though single readings can be large; an effect the other way counts as inactive or inconclusive.

How did O=c1[nH]c2ccccc2nc1/C=C/c1ccc(Cl)cc1 do in these assays?
AMA1-RON2 inh: 4%; SARS PLP yeast: -6%; Pf growth 96h: 36%; Pf growth 48h: 239%; CHX counter: 37*; Shiga toxin inh: 69*

Results for O=C(Nc1ccccc1)N1CCCC2CCCCC21 (stereo not given) ?
AMA1-RON2 inh: 1%; SARS PLP yeast: -19%; Pf growth 48h: 92%; CHX counter: 45*; Shiga toxin inh: 94*

Results for COc1cc(CN2CCN(c3cc(C)ccc3C)CC2)ccc1O ?
AMA1-RON2 inh: -15%; SARS PLP yeast: 3%; Pf growth 48h: 10µM*; CHX counter: -3; Shiga toxin inh: -7

How did CCOc1ccc(-c2nc(C#N)c(NCc3ccco3)o2)cc1 do in these assays?
AMA1-RON2 inh: -15%; SARS PLP yeast: 1%; Pf growth 96h: 0%; Pf growth 48h: inconclusive; CHX counter: 23*; Shiga toxin inh: 46*

How did CC(C)NCc1cccc([N+](=O)[O-])c1 do in these assays?
AMA1-RON2 inh: -30%; SARS PLP yeast: 13%; Pf growth 96h: 9%; Pf growth 48h: 12%; CHX counter: -4; Shiga toxin inh: -8

How did COc1ccc(NC(=O)N(C)C[C@H]2Oc3ccc(NC(=O)Cn4cnnn4)cc3C(=O)N([C@H](C)CO)C[C@@H]2C)cc1 do in these assays?
AMA1-RON2 inh: 9%; SARS PLP yeast: -8%

Results for CC1CCCCN1CCn1c(=S)[nH]c2ncccc2c1=O (stereo not given) ?
AMA1-RON2 inh: 10%; SARS PLP yeast: 4%; Pf growth 96h: 10%; Pf growth 48h: -14%; CHX counter: -5; Shiga toxin inh: -4

What do the screens show for `Cc1[nH]c(=O)[nH]c(=O)c1S(=O)(=O)N1CCCC(C(=O)NCCC2=CCCCC2)C1` (stereo not given)?
AMA1-RON2 inh: 1%; SARS PLP yeast: 0%; Pf growth 96h: inconclusive; Pf growth 48h: inconclusive; CHX counter: -2; Shiga toxin inh: -18

What do the screens show for `CCC(C)c1ccccc1N1CC(C(=O)NCCCn2nc(C)cc2C)CC1=O` (stereo not given)?
AMA1-RON2 inh: -13%; SARS PLP yeast: 0%; Pf growth 96h: 2%; Pf growth 48h: 17%

What do the screens show for `COC(=O)c1ccc(NC(=O)CSc2nn3c(=O)c(C)nnc3s2)cc1`?
AMA1-RON2 inh: 95%; SARS PLP yeast: -5%; Pf growth 96h: inconclusive; Pf growth 48h: inconclusive; CHX counter: -1; Shiga toxin inh: -11

What do the screens show for `O=C(Cc1ccccc1F)Nc1ccccc1-c1ccccc1`?
AMA1-RON2 inh: 3%; SARS PLP yeast: 0%; Pf growth 96h: 44%; Pf growth 48h: 9%; CHX counter: 27*; Shiga toxin inh: 70*

Results for CS(=O)(=O)N(CC(=O)Nc1ccccc1Br)Cc1ccccc1 ?
AMA1-RON2 inh: -1%; SARS PLP yeast: -2%; Pf growth 96h: -14%; Pf growth 48h: -8%; CHX counter: -5; Shiga toxin inh: -8

How did O=C(NCCNc1ccc([N+](=O)[O-])cc1)c1cccs1 do in these assays?
AMA1-RON2 inh: 3%; SARS PLP yeast: 1%; Pf growth 96h: inconclusive; Pf growth 48h: -18%; CHX counter: 1

What do the screens show for `COC(=O)[C@@]12CCCN1[C@H](c1ccc(-c3cccc(Cl)c3)cc1)[C@H]1C(=O)N(C)C(=O)[C@H]12`?
AMA1-RON2 inh: -15%; SARS PLP yeast: -14%; Pf growth 96h: 13µM*; Pf growth 48h: 6.6µM*

What do the screens show for `NNC(=O)c1ccc2[nH]c3c(c2c1)CCCC3`?
AMA1-RON2 inh: 26%; SARS PLP yeast: 4%; Pf growth 96h: -4%; Pf growth 48h: 19%; CHX counter: 5; Shiga toxin inh: 16

How did CSc1nc(N(CCO)CCO)c2sc3nc(-c4ccco4)c4c(c3c2n1)CCC4 do in these assays?
AMA1-RON2 inh: 11µM*; SARS PLP yeast: 2%; Pf growth 96h: 0%; Pf growth 48h: inconclusive; CHX counter: 9; Shiga toxin inh: -8

Results for O=C(c1ccccc1Br)N1N=C(c2ccccc2)CC1c1ccccc1F (stereo not given) ?
AMA1-RON2 inh: -15%; SARS PLP yeast: -6%; Pf growth 96h: inconclusive; Pf growth 48h: inconclusive; CHX counter: 12; Shiga toxin inh: -9

Results for Cc1ccc(CN2C3CCCC2CC(NC(=O)c2ccc(C)cc2)C3)cc1 (stereo not given) ?
AMA1-RON2 inh: -3%; SARS PLP yeast: -1%; Pf growth 96h: -1%; Pf growth 48h: inconclusive; CHX counter: 21; Shiga toxin inh: -6

Results for CN1CC(c2ccccc2)C(c2ccc(Cl)cc2)=N1 (stereo not given) ?
AMA1-RON2 inh: inconclusive; SARS PLP yeast: inconclusive; Pf growth 96h: inconclusive; Pf growth 48h: inconclusive; CHX counter: 3; Shiga toxin inh: -7

Results for COc1ccccc1CCNC(=O)CNC(=O)Cc1cccc2ccccc12 ?
AMA1-RON2 inh: 8%; SARS PLP yeast: -5%; Pf growth 96h: 1%; Pf growth 48h: -8%; CHX counter: -6; Shiga toxin inh: -4

Results for Clc1ccc(-c2nnc(SCc3ccon3)o2)c(Cl)c1 ?
AMA1-RON2 inh: -12%; SARS PLP yeast: -11%; Pf growth 48h: 138%; CHX counter: 37*; Shiga toxin inh: 61*

Results for OCC1CCCN(C(=S)Nc2ccc(Nc3ccccc3)cc2)C1 (stereo not given) ?
AMA1-RON2 inh: -4%; SARS PLP yeast: -1%; Pf growth 96h: inconclusive; Pf growth 48h: 65%; CHX counter: 29*; Shiga toxin inh: 61*

Results for CCC/C=C1\CCCOC(C(=O)NCc2ccccc2)(C(F)(F)F)C1 (stereo not given) ?
CHX counter: 10; Shiga toxin inh: 16

Results for Cc1nc(-c2cccc(NC(=O)c3cccc(S(=O)(=O)N4CCCC4)c3)c2)cs1 ?
AMA1-RON2 inh: 12%; SARS PLP yeast: 1%; Pf growth 96h: inconclusive; Pf growth 48h: 12µM*

What do the screens show for `COc1cc(CN2CCN(c3cccc(C)c3C)CC2)cc(Br)c1O`?
AMA1-RON2 inh: inconclusive; SARS PLP yeast: 0%; Pf growth 48h: 4.1µM*; CHX counter: -3; Shiga toxin inh: 14

What do the screens show for `O=S(=O)(Nc1ccc2c(c1)OCCO2)c1cccc2nsnc12`?
AMA1-RON2 inh: -12%; SARS PLP yeast: 2%; Pf growth 96h: inconclusive; CHX counter: 49*; Shiga toxin inh: 77*
